From PubChem BioAssay (NCI)
The panel holds about 83,000 compounds, 20% with a hit somewhere; the sample as a whole holds those more often.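 Testing used 96-well plates and a 48-hour single-concentration exposure. Example: -40 means 40% of the starting cells died.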 Values without a mark were called inactive. The source made the active and inactive calls.

The compounds below were run on HCT-116 colon (assay: NCI-60 one-dose screen, 48 h (100 = growth as untreated, 0 = no growth, -100 = all killed)). Conditions: 10 µM unless noted.
Method: Growth inhibition of the HCT-116 human tumor cell line is measured as a screen for anti-cancer activity. Cells are grown in 96 well plates and exposed to the test compound for 48 hours. Compounds are tested at a single concentration, which is 10^-5 M for most compounds. The reported endpoint is percent growth (GI% or GIPRCNT), where numbers from 0 - 100% represent growth inhibition, and numbers from -100% - 0 represent cell death. For example, a value of 40 represents 60% growth inhibition. A value of 0 means no net growth occurred over the course of the experiment. A value of -40 indicates 40% of cells at the beginning of the experiment died by the end of the experiment. A value of -100 means all cells are dead at the end of the experiment.
NCI-60 Human Tumor Cell Lines Screen was performed using the standard one-dose NCI protocol, which is described in more detail at https://dtp.cancer.gov/discovery_development/nci-60/default.htm.
Compounds with GIPRCNT values below 10 were considered active. Activity score was based on GIPRCNT using the following formula: […]
Score is 0 for GIPRCNT values of 100 or above, 50 for GIPRCNT values of 0, and 100 for GIPRCNT values of -100.

How did the growth turn out when `Cc1ccc(C2=Nc3c(N)ncnc3NC(c3ccc4c(c3)OCO4)C2)cc1` (stereo not given) was run?
Its growth is 47%.

Which growth does the source give for `Clc1ccc(CNc2c3ccccc3nc3ccccc23)cc1` here?
The growth was 15.7%.

`O=C(OCc1ccc2cccc(O)c2n1)N1CCN(C(=O)c2cc3cc(F)ccc3[nH]2)CC1` was tested. Which growth did it give?
Its growth is -78.8% (active).

How did the growth turn out when `O=c1oc2ccccc2cc1C1=NN=C(SCc2ccccc2)SC1` was run?
Its growth is 99.1%.

How did the growth turn out when `CO[C@H]1/C=C(/C)CCC[C@H](C)[C@H](O)[C@@H](C)C(=O)C(C)(C)[C@@H](O)CC(=O)O[C@@H]1/C(C)=C/c1csc(C)n1` was run?
Its growth is 9.39% (active).

`C#CCOc1ccc2ncnc(Nc3ccc(NC(=O)CCl)cc3)c2c1` was tested. Which growth did it give?
The growth was 0.822% (active).

How did the growth turn out when `CC(=O)N(N=Nc1ccccc1)c1cccc2ccccc12` was run?
Its growth is 56.4%.

Which growth does the source give for `COc1ccccc1Nc1nc2c(s1)C1=CC[C@H]3[C@@H]4CC[C@H]([C@H](C)CCCC(C)C)[C@@]4(C)CC[C@@H]3[C@@]1(C)CC2` here?
Its growth is 102%.

With `O=C1/C(=C/c2cccs2)SC(=S)N1CCCN1CCOCC1` as the compound, how does the growth read?
The growth was 87.8%.

Which growth does the source give for `CSc1nc2sc3c(c2c(=O)n1-c1ccc([N+](=O)[O-])cc1)CCCCC3` here?
The growth was 84.4%.

Which growth does the source give for `CCN(CC)c1ccc(/C=C/C(=O)c2ccc(Nc3nc(Nc4ccccc4)nc(Nc4ccccc4)n3)cc2)cc1` here?
The growth was 50.2%.

`O=c1oc2c(cnc3ccccc32)cc1-c1ccsc1` was tested. Which growth did it give?
The growth was 99.7%.

How did the growth turn out when `CC1(C)CC[C@]2(C(=O)O)CC[C@]3(C)C(=CC[C@@H]4[C@@]5(C)C/C(=C/O)C(=O)C(C)(C)[C@@H]5CC[C@]43C)[C@@H]2C1` was run?
Its growth is 12.7%.

Which growth does the source give for `O=C(c1cc2ccccc2o1)c1nn(-c2ccccc2)/c(=N/N=Cc2cn(-c3ccccc3)nc2-c2cc3ccccc3oc2=O)s1` here?
Its growth is 89.8%.

For `COc1ccc(-c2ccc3cnc4sc(-c5ccc(OC)cc5)nc4c3n2)cc1`, which growth is on record?
Its growth is 94.5%.

Which growth does the source give for `CCNc1nc(-c2ccc(Cl)c(OC)c2)c(-c2ccnc(NCCCNS(=O)(=O)c3ccc(Cl)cc3)n2)s1` here?
Its growth is 42.4%.

`CCN1C(=O)N(CC)C2C1NN=c1s/c(=C\c3ccc(Cl)cc3Cl)c(=O)n12` (stereo not given) was tested. Which growth did it give?
The growth was 9.71% (active).

For `N#CC1CCc2c(c(-c3cn[nH]c3C(F)(F)F)nc3c(F)cc4[nH]ncc4c23)C1` (stereo not given), which growth is on record?
The growth was 5.5% (active).

For `C=CCn1c(SCC(=O)Nc2ccc(C(=O)/C=C/c3ccc(Cl)cc3)cc2)nnc1-c1cc(-c2ccc(S(N)(=O)=O)cc2)nc2ccccc12`, which growth is on record?
Its growth is -31.5% (active).

`Cc1cccc(N2CCN(CC(O)COc3ccc(Cl)cc3)CC2)c1` (stereo not given) was tested. Which growth did it give?
Its growth is 89.9%.

Which growth does the source give for `Brc1c2c(c(Br)c3ccccc13)CCCC2` here?
The growth was 91.4%.

`CCOC(=O)CNP(=O)(OC[C@@H](Cc1ccccc1)NC(=O)c1cc2ccccc2s1)Oc1ccccc1` (stereo not given in full) was tested. Which growth did it give?
The growth was 71.9%.

`C=C(C)[C@@H]1CC[C@]2(C)[C@H](CC=C3[C@@H]4[C@H](C)[C@@H](C)CC[C@]4(CO)CC[C@]32C)[C@@]1(C)CCCN` was tested. Which growth did it give?
The growth was -57.8% (active).

How did the growth turn out when `N#Cc1cnc(NCCc2ccncc2)nc1-n1cnc2ccccc21` was run?
The growth was 24.8%.

How did the growth turn out when `C=C(CNCCc1ccc(O)cc1)[C@@H]1CC[C@]2(CO)CC[C@]3(C)[C@H](CC[C@@H]4[C@@]5(C)CCC(NCCO)C(C)(C)[C@@H]5CC[C@]43C)[C@@H]12` (stereo not given in full) was run?
Its growth is -92.5% (active).

For `COC(=O)CNC(=O)[C@H](Cc1ccccc1)NCc1ccncc1`, which growth is on record?
Its growth is 100%.

With `C=C1C(=O)O[C@H]2[C@H]1CC/C(COC(=O)N[C@H]1C[C@H](O[C@H]3C[C@](O)(C(=O)CO)Cc4c(O)c5c(c(O)c43)C(=O)c3c(OC)cccc3C5=O)O[C@@H](C)[C@H]1O)=C\CC[C@@]1(C)O[C@@H]21` as the compound, how does the growth read?
The growth was 7.69% (active).

`O=C(Nc1ncc(Cc2ccc(Cl)c(C(F)(F)F)c2)s1)c1ccc2nnsc2c1` was tested. Which growth did it give?
Its growth is 45%.

For `CN([O-])c1nc(N(C)[O-])nc(N2CCOCC2)n1.CN([O-])c1nc(N(C)[OH2+])nc(N2CCOCC2)n1.[Fe+3]`, which growth is on record?
The growth was 65.8% [100 µM].

For `N#CC1C=CN(CC(N)=O)c2ccc3cccnc3c21` (stereo not given), which growth is on record?
Its growth is 94.8%.

With `Fc1cccc(CNc2c3ccccc3nc3ccccc23)c1F` as the compound, how does the growth read?
The growth was 17.5%.

For `CN(C)CCNc1nc2c3cc(Cl)ccc3nn2c2ccccc12`, which growth is on record?
The growth was 22.9%.

`Cc1nc2sc(C(=O)Nc3cccc(Cl)c3C)c(N)c2cc1C(=O)c1ccccc1` was tested. Which growth did it give?
Its growth is 13.1%.

For `C/C(Nc1ccc(Cl)c(Cl)c1)=C1\CCOC1=O`, which growth is on record?
The growth was 80.7%.

How did the growth turn out when `Cc1cnc(C(=O)NNc2nc3sc4c(c3c(=O)n2C)C(C)CCC4)cn1` (stereo not given) was run?
Its growth is 3.75% (active).

How did the growth turn out when `O=C1c2cccc3cccc(c23)C(=O)N1N1C(=O)c2cccc3c(N4CCOCC4)ccc(c23)C1=O` was run?
The growth was 91.3%.

With `O=C(Nc1cc(Cl)ccc1O)c1ccc(Nc2ccnc(C(F)(F)F)c2)cc1` as the compound, how does the growth read?
The growth was 16%.

`O=C(Cn1cc(CN2C(=O)c3ccccc3S2(=O)=O)nn1)Nc1nc2ccccc2s1` was tested. Which growth did it give?
The growth was 88%.

How did the growth turn out when `C=C(C)[C@@H]1CC[C@]2(C(=O)NCCNCCN)CC[C@]3(C)[C@H](CC[C@@H]4[C@@]5(C)C/C(=C/c6ccncc6)C(=O)C(C)(C)[C@@H]5CC[C@]43C)[C@@H]12` was run?
The growth was 83.7%.

How did the growth turn out when `COC(=O)c1cc(-c2ccccc2)[nH]c1N/N=C/c1c(Cl)cccc1Cl` was run?
The growth was -1.99% (active).
